The subject of one experiment is RXRa homodimer (NR concentration 180 nM). Nature of the experiment: PBM binding z-score (relative to random genomic background probes); higher = stronger binding; sequences stand for … in GC…GCGATTGACAGCGTAGAATGAAGG
The method, boiled down:
(§1)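 On custom Agilent 4×180K arrays, double-stranded probes with 34-nt variable regions carried direct-repeat seeds, single-nucleotide variants, half-site ablations or random human genomic background. Ligand-free nuclear receptor dimers were applied for 1 h, and binding was read with antibodies against each partner (one per run). Binding z-scores come from regression-normalized fluorescence, with the random background probes as reference.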
On to GCGACTGGGGCAAAGCAGGTTACCATGAGGTTGG, for which the PBM binding z-score came to 0.455.
Consider GCTAGTTGGTCACTAAAAGGTCACACACCGGTCG, for which the PBM binding z-score is 5.16.
Same read-out and setting: the same measure for ATCTCTAGGTAACAAGTGCAGTGAAAGAGAGGAC: 0.249; for CCTACTGGGCCATCTGGTCATTGATATCAACGTT: -0.224; for ATCTCTAGGTAAAAGTTCAGTGGATCCCGAGGAT: 1.53.
CGTCAAAGTTCAACTAAAGTAACGTAAAGCACGC displayed a PBM binding z-score of 5.02.
Same read-out and setting: the same measure for ACTAGCAGGCCAAGTTTGGGTGACTCAAACAAAG: -0.222; for CCTGCTAGGTCATGGTCAGCAAATCTACAGTATG: 2.84; for ACAGACAGGTGATGCAGGTAACTCAGGCTATCAT: 0.354.
Same read-out and setting: the same measure for TCTGCTAGGTCAACGATGGTTAGCTAATCTGCTA: 2.75.
As for ATCAAAAGGTCGACGAGGTGAGTATACACCGTTT, the PBM binding z-score stood at 4.69.
On the same count and under the same terms, the same measure for GCTGCTAGGTCAACTGATGGTCAGCCAAAGCTCG: 2.89.
Still for that read-out and setting: the same measure for CGTCCAAGGTCAATGCCAGGTCAGTGAAAGCATT: 5.27; for GCTTACGGGTCAAAGGTTATATCATGAATAGAAT: 9.55.
The same measure, in the same setting: the same measure for TCTAGGTGGTCACGGAGGTCACACACGACGGGTA: 4.95; for CGTCCAATGTCAAAGGTCAGTGAAGAGATGACGG: 6.57.
Sequence CCTTACGGGTCACTCCAGGTTATAGGATCGGAGT showed a PBM binding z-score of 4.79.
Sequence GTACCAATGTGAATAGGTCGTTGATGAGTAGGCG displayed a PBM binding z-score of 0.356.
In the case of ACTAGCAGGCCAAGTATGGGTCACTCAAACAAAG, the PBM binding z-score worked out at 1.11.
The same measure, in the same setting: the same measure for CGTCCAAGGTCAGAGATGTCAGTGAATGCCGAGT: 3.3.
Same read-out and setting: the same measure for GCGACTGCGGCATCAGCAGGTTACCATAACTTAA: 0.0443; for TCTTGTAGCTCAATAGAGGTTAAGAAAGTGCGCT: 0.994.
Still for that read-out and setting: the same measure for CAGCCTAGGTCAGGGCCAGTACAGGAGGAACGTT: 1.45; for TCTGACAGGTGAAGGTAACTCAGGTACGCAGTCG: 0.901.
For the sequence TCTGGTAGATCAAGCAGGTTAAGAAAGCCTGAGT, the PBM binding z-score came to 0.202.
In turn, ATACCAAGGTGATCGTGAGGTGGTTGATACTAAC returned a PBM binding z-score of 0.48.
Same read-out and setting: the same measure for TCTCGGAGGACACGAAGATCAGAGCTTTCCAGAG: 0.273; for TTACCAAGGTGAAAGGTCGTTGATGCACGCCTTG: 5.67.
Take CAAACTAGGTCCCCGGAAGGTCAAAGTCCGCATG: the PBM binding z-score came to 3.49.
Same read-out and setting: the same measure for CCTACTGGGACACGAAAGGTCATTGATTCAGTGA: 5.12; for ATACCAAGGTAATCGTGAGGTCGTTGATACTAAC: 1.2.
Sequence CAAACTAGGTCACCGGAAGGTCAAAGTGCGCATG had a PBM binding z-score of 6.73.
Turning to TGTTGTAGATCAACAGGAGGTTAAGAAAGATCGA, the PBM binding z-score turned out to be 0.741.
Same read-out and setting: the same measure for TCGAGTAGGTTAGAGGCATTCAGAATGGCGTCGA: 0.0736; for CAGACAGGGTCAGCTAGGCCAGAGTAGGGACGGC: 4.42; for GCGACTGGGGCATCAGCGGGTTACCATAACTTAA: 0.347.
On the same count and under the same terms, the same measure for CCTACTGGGCCAGGGTCATTGATCAGTCAAAGCA: 3.7.
The sequence ATATGTAGGTTAGGTGGGGTCATTCAGACTAGGC had a PBM binding z-score of 5.54.
The same measure, in the same setting: the same measure for GCAGACAGGTGACACGCAGGTAACTCAGGGTGGC: 0.715.
Sequence CCTACTGGGCCAAGAAGGTCATTGATGCCGATAA showed a PBM binding z-score of 2.9.

Another experiment deals with THRa:RXRa (NR concentration 90 nM, RXRa partner concentration 90 nM). The description is as above. The method, boiled down: as §1
Regarding GCGACTGGGGCAAAGCAGGTTACCATGAGGTTGG, the PBM binding z-score was 2.99.
GCTAGTTGGTCACTAAAAGGTCACACACCGGTCG displayed a PBM binding z-score of 3.61.
On the same count and under the same terms, the same measure for ATCTCTAGGTAACAAGTGCAGTGAAAGAGAGGAC: 1.11.
Regarding CCTACTGGGCCATCTGGTCATTGATATCAACGTT, the PBM binding z-score was -0.171.
The same measure, in the same setting: the same measure for ATCTCTAGGTAAAAGTTCAGTGGATCCCGAGGAT: 1.2; for CGTCAAAGTTCAACTAAAGTAACGTAAAGCACGC: 2.61; for ACTAGCAGGCCAAGTTTGGGTGACTCAAACAAAG: 0.796.
CCTGCTAGGTCATGGTCAGCAAATCTACAGTATG returned a PBM binding z-score of 3.09.
In the case of ACAGACAGGTGATGCAGGTAACTCAGGCTATCAT, the PBM binding z-score turned out to be 0.549.
On the same count and under the same terms, the same measure for TCTGCTAGGTCAACGATGGTTAGCTAATCTGCTA: 2.9.
Same read-out and setting: the same measure for ATCAAAAGGTCGACGAGGTGAGTATACACCGTTT: 3.9; for GCTGCTAGGTCAACTGATGGTCAGCCAAAGCTCG: 2.86; for CGTCCAAGGTCAATGCCAGGTCAGTGAAAGCATT: 4.71.
In the case of GCTTACGGGTCAAAGGTTATATCATGAATAGAAT, the PBM binding z-score turned out to be 4.12.
The same measure, in the same setting: the same measure for TCTAGGTGGTCACGGAGGTCACACACGACGGGTA: 3.62; for CGTCCAATGTCAAAGGTCAGTGAAGAGATGACGG: 2.97; for CCTTACGGGTCACTCCAGGTTATAGGATCGGAGT: 4.95.
Still for that read-out and setting: the same measure for GTACCAATGTGAATAGGTCGTTGATGAGTAGGCG: -0.0211; for ACTAGCAGGCCAAGTATGGGTCACTCAAACAAAG: 0.976; for CGTCCAAGGTCAGAGATGTCAGTGAATGCCGAGT: 3.29.
Consider GCGACTGCGGCATCAGCAGGTTACCATAACTTAA, for which the PBM binding z-score stood at 0.0329.
Turning to TCTTGTAGCTCAATAGAGGTTAAGAAAGTGCGCT, the PBM binding z-score stood at 1.27.
Still for that read-out and setting: the same measure for CAGCCTAGGTCAGGGCCAGTACAGGAGGAACGTT: 2.02; for TCTGACAGGTGAAGGTAACTCAGGTACGCAGTCG: 1.5.
Consider TCTGGTAGATCAAGCAGGTTAAGAAAGCCTGAGT, for which the PBM binding z-score was -0.00478.
ATACCAAGGTGATCGTGAGGTGGTTGATACTAAC had a PBM binding z-score of 1.61.
In the case of TCTCGGAGGACACGAAGATCAGAGCTTTCCAGAG, the PBM binding z-score was determined as 1.1.
Same read-out and setting: the same measure for TTACCAAGGTGAAAGGTCGTTGATGCACGCCTTG: 3.23; for CAAACTAGGTCCCCGGAAGGTCAAAGTCCGCATG: 2.91.
As for CCTACTGGGACACGAAAGGTCATTGATTCAGTGA, the PBM binding z-score is 3.77.
Still for that read-out and setting: the same measure for ATACCAAGGTAATCGTGAGGTCGTTGATACTAAC: 3.27; for CAAACTAGGTCACCGGAAGGTCAAAGTGCGCATG: 4.72; for TGTTGTAGATCAACAGGAGGTTAAGAAAGATCGA: 0.863.
In the case of TCGAGTAGGTTAGAGGCATTCAGAATGGCGTCGA, the PBM binding z-score was -1.08.
Still for that read-out and setting: the same measure for CAGACAGGGTCAGCTAGGCCAGAGTAGGGACGGC: 3.01.
On the same count and under the same terms, the same measure for GCGACTGGGGCATCAGCGGGTTACCATAACTTAA: 0.628.
On the same count and under the same terms, the same measure for CCTACTGGGCCAGGGTCATTGATCAGTCAAAGCA: 2.7.
For the sequence ATATGTAGGTTAGGTGGGGTCATTCAGACTAGGC, the PBM binding z-score stood at 5.05.
For the sequence GCAGACAGGTGACACGCAGGTAACTCAGGGTGGC, the PBM binding z-score is 0.997.
CCTACTGGGCCAAGAAGGTCATTGATGCCGATAA: the PBM binding z-score was determined as 2.33.

The values above are taken from the supplement of paper PMC6555819.
